Screening data deposited in PubChem BioAssay by several laboratories.
GRK2 aptamer HTS: blocks RNA aptamer binding to human GRK2 | P25098 | bead flow cytometry, FAM-aptamer displacement from GRK2 | inhibition of aptamer binding, % at 10 µM | 330,000 tested, 0.59% active;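 active = inhibition of aptamer binding above 40%, roughly 3 SD of noise, on plates passing a quality check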;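 also: median bead fluorescence of bound FAM aptamer so fluorescent compounds give negative values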
Target sequence (P25098 whole entry, looked up): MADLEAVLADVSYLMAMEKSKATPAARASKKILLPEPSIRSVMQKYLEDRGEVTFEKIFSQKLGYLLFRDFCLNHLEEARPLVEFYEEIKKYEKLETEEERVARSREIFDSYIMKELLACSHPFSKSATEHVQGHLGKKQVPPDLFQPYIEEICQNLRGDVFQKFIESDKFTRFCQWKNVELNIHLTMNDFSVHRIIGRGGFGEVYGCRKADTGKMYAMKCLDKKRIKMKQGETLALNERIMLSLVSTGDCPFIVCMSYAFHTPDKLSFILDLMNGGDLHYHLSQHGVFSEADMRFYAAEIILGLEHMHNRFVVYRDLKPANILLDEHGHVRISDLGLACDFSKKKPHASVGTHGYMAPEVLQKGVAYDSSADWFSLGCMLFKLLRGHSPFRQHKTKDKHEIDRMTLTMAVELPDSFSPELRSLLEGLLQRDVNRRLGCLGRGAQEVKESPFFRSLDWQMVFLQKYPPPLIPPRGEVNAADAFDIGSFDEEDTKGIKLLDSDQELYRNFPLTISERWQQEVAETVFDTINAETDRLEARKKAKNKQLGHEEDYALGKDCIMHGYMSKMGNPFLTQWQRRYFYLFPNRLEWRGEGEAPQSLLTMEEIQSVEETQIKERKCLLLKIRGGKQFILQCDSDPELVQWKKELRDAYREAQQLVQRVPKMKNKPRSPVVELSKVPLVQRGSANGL
Efflux pump mplx: antifungal efflux pump inhibition, Nile Red retention | S. cerevisiae Candida pump triplex | inhibition, % at 10 µM | 330,000 tested, 0.44% active | AID 485275;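 active = plate passing quality check with inhibition over a set limit, or well fluorescence over plate mean plus 4 SD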;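 also: Nile Red retained in pooled yeast measured as flow cytometry median fluorescence; 0% = buffer negative control and 100% = Enniatin B positive control; higher means more Nile Red kept so more efflux inhibition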
CR mimetic SO: yeast age-related superoxide inhibition as caloric restriction mimetic. S. cerevisiae aged cells, superoxide DHE fluorescence; hits give low values. superoxide response (% of plate mean), % at 10 µM. 330,000 tested, 0.18% active;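 active = superoxide response under a set limit, about three screen SD below normal, cut at about 65% in these data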;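 also: yeast aged for seven days with compound at 30 °C before DHE staining; 100% = average MFI of all compound-treated wells on the plate with controls excluded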
ATG4B inh: blocks human ATG4B protease cleavage of LC3 substrate; inhibition, % at 8.33 µM; ATG4B cleavage of LC3-PLA2, NBD-HPC fluorescence, 1 h; Q9Y4P1; 340,000 tested, 0.51% active; in the data active = inhibition above about 40%
CR mimetic CP: confirmation of caloric restriction mimetics inhibiting yeast age-related superoxide; shares compounds with CR mimetic SO; 850 tested, 1% active; superoxide response (% of plate), % at 10 µM; S. cerevisiae aging, superoxide DHE fluorescence; hits give low values;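 active = superoxide signal below 65% of the plate average of sample wells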;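 also: cells aged with compound for 7 days at 30 degrees C before staining; 100% equals mean DHE fluorescence of all compound wells on the plate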
DHE counter: DHE fluorescence interference, counter-screen artifact; shares compounds with CR mimetic SO; S. cerevisiae BY4741, flow cytometry; hits give low values; fluorescence response, % at 10 µM; 850 tested, under 10 active;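 active = fluorescence response below 15%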;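 also: percent of the mean fluorescence averaged over all compound wells on the plate; lower means stronger quenching of DHE signal or ROS scavenging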
Cmpd fluor yeast: flagged as fluorescent in efflux inhibitor counter-screen; S. cerevisiae AD/pABC3, compound fluorescence, flow cytometry; fluorescence ratio to DMSO, % at 10 µM; 1,700 tested, 4% active; shares compounds with Efflux pump mplx; AID 588517;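 active = fluorescence ratio to DMSO above its plate's cutoff, the plate mean ratio plus 5 SD, cut at about 210% in these data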;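 also: unstained yeast with no Nile Red so the signal is compound autofluorescence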
Mdr1 pump inh: blocks the Candida albicans Mdr1 efflux pump in yeast; shares compounds with Efflux pump mplx; S. cerevisiae AD/CaMDR1, Nile Red efflux, flow cytometry; inhibition, % at 10 µM; 1,700 tested, 1% active; AID 588518; in the data active = inhibition above about 26%;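 also: 0% = DMSO vehicle and 100% = reference inhibitor; higher means more Nile Red retained so more efflux inhibition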
CaCdr2 efflux inh: Candida Cdr2 efflux pump inhibition; S. cerevisiae AD/CaCDR2, Nile Red retention, flow cytometry; 1,700 tested, 4% active; Nile Red retention ratio vs DMSO, % at 10 µM; shares compounds with Efflux pump mplx; in the data active = Nile Red retention ratio vs DMSO above about 190%;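 also: higher ratio means more blocking of Cdr2 efflux of the dye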
CaCdr1 efflux inh: inhibitors of Candida albicans Cdr1 efflux pump. shares compounds with Efflux pump mplx. S. cerevisiae AD/CaCDR1, Nile Red efflux, flow cytometry. inhibition, % at 10 µM. 1,700 tested, 1% active. AID 588522;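 active = inhibition above the screen-wide mean plus twice its standard deviation, cut at about 32% in these data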
* = called active by the depositor; · = not tested or not shown; + = active, no number. In the library only some 1.6% were active in any assay of this set; here they are far more common.

SMILES	GRK2 aptamer HTS	Efflux pump mplx	CR mimetic SO	ATG4B inh	Cmpd fluor yeast	Mdr1 pump inh	CaCdr2 efflux inh	CaCdr1 efflux inh	others
C[C@]12CC[C@@H](O)C[C@@H]1CC[C@@H]1[C@@H]2CC[C@]2(C)C(=O)CC[C@@H]12	0	0	75	-12	·	·	·	·
Cc1ccc(-c2cc(-c3ccc(C)cc3)[n+](-c3ccccc3)c(-c3ccc(C)cc3)c2)cc1	0	34*	95	31	105	20	+	15
CCOc1ccc(N2C(=O)/C(=C/c3ccco3)C(=O)NC2=S)cc1	20	0	101	81*	·	·	·	·
OCC[n+]1c2ccccc2nc2ccc(N3CCOCC3)cc21	6	0	43*	-3	·	·	·	·	CR mimetic CP=66;DHE counter=91
O=C1NC(=O)C(CCc2ccncc2)(CCc2ccncc2)C(=O)N1C1CCCCC1	0	1.0*	120	-2	77	0	121	0
O=C1NC(=O)C(=C/C=C/c2coc3ccc(Br)cc3c2=O)C(=O)N1	6	3.5*	94	·	·	·	·	·
C=CC1CN2CCC1CC2c1[nH]c2ccccc2c1CCO (centres undefined)	3	13*	94	3	89	0	97	0
O=c1cccc2n1CC1CC2CN(c2nc(N3CCCCC3)nc(N3CCCCC3)n2)C1 (centres undefined)	2	0	87	-3	·	·	·	·
Cc1cccc(C2=NCC(=O)N(CC(=O)NCc3ccco3)c3sc4c(c32)CCCC4)c1	2	0	94	12	·	·	·	·
CCN(CC)C(=O)c1ccc(NC(=O)c2cc(S(=O)(=O)N3CCCCCC3)ccc2OC)cc1	1	0	98	5	·	·	·	·
CC12CC(c3ccccc3O1)C(C(=O)OCc1ccccc1)C(=O)N2 (centres undefined)	0	0	101	-3	·	·	·	·
CN1CCN(Cc2cn(C)c3ccccc23)CC1CCO (centres undefined)	2	0	102	4	·	·	·	·
O=C1/C(=C/c2ccc([N+](=O)[O-])cc2)N2CCC1CC2	2	0	101	-1	·	·	·	·
O=C1NC(=O)N(c2ccccc2)C(=O)/C1=C\c1ccc([N+](=O)[O-])o1	93*	0	98	·	·	·	·	·
C[C@]12CCC3C(CC[C@H]4C[C@H](N)CC[C@]34C)C1CC[C@H]2O (some centres undefined)	0	0	113	16	·	·	·	·	CR mimetic CP=103;DHE counter=96
Cc1ccc(-c2nn(Cc3ccccc3)cc2C(=O)O)cc1	2	0	103	-3	·	·	·	·
Cn1c(N)c(C(=O)COC(=O)Cc2ccccc2)c(=O)n(C)c1=O	1	0	97	-5	·	·	·	·
CC(=O)O[C@@H]1CC[C@]2(C)C3CC[C@@]4(C)C(C[C@@H](O)[C@@H]4O)C3[C@@H](OC(C)=O)C[C@H]2C1 (some centres undefined)	0	0	104	-1	·	·	·	·	CR mimetic CP=110;DHE counter=112
COc1ccc(NC(=O)N2CCC3(CC2)OCCO3)cc1OC	9	11*	99	0	103	0	108	0
CN1C(=O)NC(=O)/C(=C/c2ccc([N+](=O)[O-])o2)C1=O	0	0	92	-6	·	·	·	·
CCC(=O)O[C@H]1CC[C@H]2[C@@H]3CCC4=CC(=O)CC[C@]4(C)[C@H]3CC[C@]12C	·	·	·	0	·	·	·	·
O=C(O)c1ccc2c(c1)C1C(Cl)C(Sc3ccccc3[N+](=O)[O-])CC1C(c1cccc([N+](=O)[O-])c1)N2 (centres undefined)	·	·	·	48*	·	·	·	·
COC(=O)C1=C(c2cccc(C#N)c2)C[C@@H]2CC[C@H]1N2C(=O)NCC1CC1	0	2.5*	117	0	100	0	104	0
CC1CCC(NCC(O)c2ccccc2)CC1 (centres undefined)	2	8.2*	101	-2	108	0	100	0
C/C(=N\N1CCCCC1)c1c(O)[nH]c(=O)[nH]c1=O	1	16*	105	-3	111	0	103	0
SMILES	GRK2 aptamer HTS	Efflux pump mplx	CR mimetic SO	ATG4B inh	Cmpd fluor yeast	Mdr1 pump inh	CaCdr2 efflux inh	CaCdr1 efflux inh	others
COc1ccc2c(c1)/C(=C/c1cnc[nH]1)C(=O)N2	3	0.8*	113	-9	106	0	93	0
CCCCn1c(NS(=O)(=O)c2ccccc2)c(C(=O)OCC)c2nc3ccccc3nc21	0	0	121	21	·	·	·	·
COc1ccc(C2=NCC(=O)N(CC(=O)NCc3ccco3)c3sc4c(c32)CCCC4)cc1	0	0.8*	131	0	113	0	100	0
O=C1Nc2ccccc2/C1=C/c1cnc[nH]1	3	0	98	-7	·	·	·	·
CC(=O)Nc1ccccc1C(=O)C(=O)Nc1cccc(C(=O)N2CCC3(CC2)OCCO3)c1	2	0	97	0	·	·	·	·
C=C[C@H]1CN2CC[C@H]1C[C@H]2[C@H](O)c1ccnc2ccccc12	4	0	99	3	·	·	·	·
CCN(CC)C(=O)c1ccc(NC(=O)COc2ccc([N+](=O)[O-])cc2Cl)cc1	1	19*	109	6	116	0	119	0
CCC(C)C12CN3CCN(CC(C)(C3)C1O)C2 (centres undefined)	0	0	114	-1	·	·	·	·
Cc1nn(CC(C)C)c(Cl)c1C(=O)NC1CCC(C)CC1 (centres undefined)	2	0	96	-1	·	·	·	·
Cc1ccc(Cn2cc(C=O)c(-c3ccc(F)cc3)n2)cc1	0	0	67	10	·	·	·	·
CCOC(=O)c1c(C)n(COCCO)c2ccc(O)cc12	2	7.5*	96	1	92	0	91	0
Cc1c2ccncc2c(C)c2c1[nH]c1ccccc12	2	5.6*	97	-8	118	0	96	0
